Measured values as given in PubChem BioAssay (NCI).
About 83,000 compounds went through this panel and 20% of them were active in at least one assay; those are over-represented in the sample as a whole.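 Interpretation: 100, growth as untreated; towards 0, rising growth inhibition; 0, no net growth; 0 to -100, cell death. Compounds scoring below 10 were considered active.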 Unmarked numbers belong to inactive results. Active and inactive are the calls of the source.

Tests used:
Assay in all cases: NCI-60 one-dose screen, 48 h (100 = growth as untreated, 0 = no growth, -100 = all killed)
Conditions in all cases: 10 µM unless noted
SK-MEL-2 melanoma = test system: SK-MEL-2 melanoma
EKVX NSCLC = test system: EKVX NSCLC
SN12C renal = test system: SN12C renal
UO-31 renal = test system: UO-31 renal
TK-10 renal = test system: TK-10 renal
ACHN renal = test system: ACHN renal
CAKI-1 renal = test system: CAKI-1 renal
A498 renal = test system: A498 renal
CCRF-CEM leukemia = test system: CCRF-CEM leukemia
MOLT-4 leukemia = test system: MOLT-4 leukemia

SMILES	growth (SK-MEL-2 melanoma)	growth (EKVX NSCLC)	growth (SN12C renal)	growth (UO-31 renal)	growth (TK-10 renal)	growth (ACHN renal)	growth (CAKI-1 renal)	growth (A498 renal)	growth (CCRF-CEM leukemia)	growth (MOLT-4 leukemia)
COc1ccc(-c2c(-c3nc4ccc(N5CCOCC5)cc4[nH]3)[nH]c(C)c2C(C)=O)cc1	77.1%	42.1%	52.6%	13.8%	-4.3% (active)	34.2%	16.9%	27.2%	43.4%	51.9%
COc1cnc2c(c1)C(=O)c1c-2n(CCCNC(C)C)c(=O)c2cc([N+](=O)[O-])ccc12	-58.6% (active)	-50% (active)	-54.6% (active)	-75.6% (active)	-63.6% (active)	-84.5% (active)	-71.8% (active)	-84.7% (active)	2.43% (active)	-15.6% (active)
C=C(C)[C@@H]1CC[C@]2(C)CC[C@]3(C)[C@H](CC[C@@H]4[C@@]5(C)CCCNC(C)(C)[C@@H]5CC[C@]43C)[C@@H]12	119%	103%	82.1%	88.2%	142%	95.5%	75.3%	79.7%	52%	46.6%
COc1cc2nc(Cl)nc(Nc3cccc(C(=O)/C=C/c4ccc(Cl)cc4)c3)c2cc1OC	96.4%	71.7%	70.5%	57.1%	149%	56%	51.9%	77.3%	19.4%	33.5%
N#Cc1cnc2cc(OC[C@@H](O)CO)c(NC(=O)C3CCCC3)cc2c1Nc1ccc(OCc2cccc(F)c2)c(Cl)c1	-56.9% (active)	-36.8% (active)	13.8%	35.3%	29.5%	40.2%	59.4%	55.5%	-26.8% (active)	6.26% (active)
COC(=O)[C@]12CC[C@@H](C)[C@H](C)[C@@H]1C1=CC[C@@H]3[C@@]4(C)C[C@@H](O)[C@H](O)[C@@](C)(CO)C4=CC[C@@]3(C)[C@]1(C)CC2	-36.9% (active)	-71.8% (active)	-71.5% (active)	-48.9% (active)	-17.7% (active)	-83.7% (active)	-10.2% (active)	-94.7% (active)	-33.6% (active)	-47.4% (active)
Cc1ccc(Cc2cnc(NC(=O)/C=C/c3cccc(C)c3)s2)cc1	51.6%	29.4%	31.4%	33.7%	28.3%	12.1%	12.5%	-5.43% (active)	9.04% (active)	16.7%
Fc1ccc(Nc2ccc3c(OCCCN4CCOCC4)cccc3n2)cc1F	95.2%	81.4%	81.6%	63.8%	92.4%	78.3%	82.3%	69.7%	69.4%	53%
CCN(CC)CCCCCNc1cc(OC(=O)c2ccccc2)cc2cccnc12	140%	102%	95%	92.5%	145%	96.6%	91%	81.1%	93.9%	55.4%
COc1cc(-c2cc3ncccc3c3nc(N)c4cccnc4c23)cc(OC)c1OC	30.7%	27.1%	26.7%	51.1%	16.3%	22.6%	31.1%	-17.6% (active)	32.5%	20.7%
CCN1CCN(C(=O)[C@@]2(C)CC[C@]3(C)CC[C@]4(C)C(=CC(=O)[C@@H]5[C@@]6(C)CC[C@H](OCCC#N)C(C)(C)[C@@H]6CC[C@]54C)[C@@H]3C2)CC1	93.5%	85.7%	83.1%	69.8%	93.4%	98.3%	80.2%	101%	63.4%	62.8%
Nc1ncnc2nc(Br)[nH]c12	102%	105%	100%	101%	96.2%	98.7%	93%	98.1%	94.3%	96.1%
Cc1cc(C)c(NC(=O)c2sc3nc4c(cc3c2N)CCCC4)c(C)c1	16.8%	76.7%	50%	62.1%	64.7%	55.8%	53.1%	12.7%	20.4%	29.9%
C[C@@H]1CCCCCCCCC[C@H](O)C(=O)C[C@@H](SC[C@@H](O)C(=O)O)C(=O)O1	100%	105%	93.6%	87.2%	95.2%	96.6%	102%	167%	59.4%	70.2%
O=C1c2cc3c(cc2-c2c1c1ccc(Cl)cc1c(=O)n2C[C@H](O)[C@@H](O)[C@H](O)CO)OCO3	-67% (active)	20.5%	-5.37% (active)	-71.6% (active)	-48.7% (active)	-58.7% (active)	-8.82% (active)	-77% (active)	8.41% (active)	2.33% (active)
CCN(CC)C(=O)CCCCCn1c2ccccc2c2c3c(c4c5ccccc5[nH]c4c21)C(=O)N(O)C3=O	61.4%	64.1%	33.2%	-50.7% (active)	68.3%	-64.8% (active)	-59% (active)	69.1%	21.3%	-0.333% (active)
COc1cccc(-c2nn(-c3ccccc3)cc2-c2ccnc(NCCCO)c2)c1	-0.25% (active)	67.6%	34.3%	48.9%	63.1%	55.6%	43%	15.1%	11.8%	25.1%
O=C1c2cccc3cccc(c23)C(=O)N1CC#Cc1ccc2c3c(cccc13)C(=O)N(CCN1CCNCC1)C2=O	113%	104%	97.2%	97.7%	141%	74.4%	82.4%	112%	7.71% (active)	6.74% (active)
COc1cc2ncnc(Nc3ccc(Oc4ccnc(C)c4)c(C)c3)c2cc1NC(=O)CC1CCSS1 (stereo not given)	-57.7% (active)	-1.66% (active)	21.3%	-23.7% (active)	-68.6% (active)	10.5%	3.34% (active)	66.8%	-30.8% (active)	-56.8% (active)
Cn1c(=O)c2c(nc(N3CCCC3)n2C)n(C)c1=O	97.4%	98.9%	102%	93.8%	85.3%	106%	93.8%	81.9%	105%	95.1%
CC1c2ccccc2N(S(=O)(=O)c2ccccc2)C1C (stereo not given)	76.5%	92.5%	105%	75.7%	100%	93.6%	74.5%	104%	78.2%	75.1%
COC(=O)[C@]12CC[C@@H](C(/C=C/c3cccnc3)=N/O)[C@@H]1[C@H]1CC[C@@H]3[C@@]4(C)CC(=C/c5cccnc5)/C(=N/O)C(C)(C)[C@@H]4CC[C@@]3(C)[C@]1(C)CC2	46%	26%	44.5%	19.5%	67.9%	42.9%	23.7%	92.5%	16.6%	2.12% (active)
CN(C)c1ccc(-c2ccc(-c3ccc(C(=N)N)c(F)c3)s2)cc1	-0.355% (active)	-73.6% (active)	-76.5% (active)	-92.6% (active)	-85.5% (active)	-95.8% (active)	-87.9% (active)	4.91% (active)	-37.4% (active)	-19.3% (active)
COc1ccc(/C=C(\C#N)c2cc3ccccc3n2C(C)=O)cc1	83.3%	78%	91%	88.1%	126%	102%	69.1%	78.3%	75.6%	70%
N#Cc1c(-c2ccco2)nc2c(c(-c3ccccc3)nn2-c2ccccc2)c1-c1ccc(O)cc1	70.4%	56.4%	82.4%	92%	89.2%	72.4%	58.9%	90.9%	41.5%	9.84% (active)
